Experimental findings from PubChem BioAssay AID492949 (National Center for Advancing Translational Sciences (NCATS), 2010) are described below.

Inconclusive results are not listed. A number with no mark means an inactive call. The source made the active and inactive calls. The call rests on the fitted dose curve; in most records, active means well fitted activation curve with a large enough effect; inconclusive means small, poorly fitted or top-dose-only effect; inactive means no such curve, though single readings can be large or run the other way.
Potency means the concentration at half of the fitted maximal effect.

The test deals with Relaxin receptor 1 (Homo sapiens) (UniProt Q9HBX9). Description: qHTS Assay for Agonists of the Relaxin Receptor RXFP1: THP1 Hit Validation. Further: nearly all actives have a fitted effect of over 60% in size.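 On activation: 0% = buffer alone basal and 100% = 29 nM porcine relaxin.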 The conditions noted are these: THP1-RXFP1 cells, cAMP TR-FRET, 30 min; series mostly up to 115 µM; activation: at the top concentration. In a few lines: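 Stable RXFP1 THP1 line; 30 min compound exposure at 37C in presence of Ro 20174; cAMP detected by HTRF after lysis.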
Chain of Relaxin receptor 1 (Homo sapiens) (Q9HBX9 whole entry, looked up): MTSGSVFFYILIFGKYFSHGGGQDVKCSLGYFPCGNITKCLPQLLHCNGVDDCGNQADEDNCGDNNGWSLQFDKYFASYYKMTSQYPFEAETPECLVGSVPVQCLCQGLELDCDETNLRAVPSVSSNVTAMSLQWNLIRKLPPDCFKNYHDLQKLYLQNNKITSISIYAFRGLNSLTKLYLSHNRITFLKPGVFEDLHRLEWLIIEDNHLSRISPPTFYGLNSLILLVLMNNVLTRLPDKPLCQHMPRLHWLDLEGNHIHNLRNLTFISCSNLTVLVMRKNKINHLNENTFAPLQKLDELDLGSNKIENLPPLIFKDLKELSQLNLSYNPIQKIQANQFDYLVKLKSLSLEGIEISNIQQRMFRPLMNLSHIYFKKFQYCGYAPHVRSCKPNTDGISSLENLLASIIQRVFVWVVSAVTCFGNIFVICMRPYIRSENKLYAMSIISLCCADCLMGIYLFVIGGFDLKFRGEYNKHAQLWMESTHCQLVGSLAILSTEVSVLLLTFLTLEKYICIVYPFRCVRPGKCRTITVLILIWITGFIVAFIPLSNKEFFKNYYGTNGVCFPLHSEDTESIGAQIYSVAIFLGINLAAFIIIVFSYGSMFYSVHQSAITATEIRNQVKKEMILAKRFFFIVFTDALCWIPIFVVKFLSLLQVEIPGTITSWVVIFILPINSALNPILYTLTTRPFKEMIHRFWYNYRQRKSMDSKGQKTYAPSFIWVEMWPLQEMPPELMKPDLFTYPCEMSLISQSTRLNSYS
A general note: Quantitative high-throughput screening tests each substance at several concentrations.
As for `COC(=O)Cn1cnc2c(C#N)c3n(c2c1=O)CCCCC3`, the Potency is 8.7 µM (active). Still for that read-out and setting: as for `O=C(Nc1cccc(C(F)(F)F)c1)c1ccccc1NC(=O)C1CCCCC1`, the entry is “inactive”. With `O=C(O)CNC(=O)c1ccccc1NC(=O)c1ccco1`, the “activation” value is -4.65% [at 125 µM]. On the same count and under the same terms, as for `CC1(C(=O)Nc2nc3ccccc3s2)CC1(Br)Br` (stereo not drawn), the figure is 4.93%. For `O=C(Cn1cnc2c(nnn2-c2ccc(F)cc2)c1=O)NCC1CCCO1` (stereo not drawn), the Potency was 8.7 µM (active). The same measure, in the same setting: as for `Cn1c(=O)c(C(=O)COc2ccc(C#N)cc2)c(N)n(Cc2ccccc2)c1=O`, the figure is 8.7 µM (active); as for `Cc1ccc(-n2nnc3c(=O)n(CC(=O)NCC4CCCO4)cnc32)cc1` (stereo not drawn), 15.5 µM (active). On to `O=C(Nc1ccccc1C(=O)N1CCCCC1)c1ccco1`, for which the “activation” value was 1.27% [at 125 µM].

In the case of `COc1ccc(CNC(=O)CN2C(=O)NC(C)(c3cccc(Br)c3)C2=O)cc1` (stereo not drawn), the “activation” value is -2.88%.

With `COc1ccc(Nc2ncc(C#N)c(N)n2)c(OC)c1`, the “activation” value is -8.23%. Turning to `Cc1ccc(C(=O)Nc2ccccc2C(N)=O)o1`, the “activation” value is 10.3% [at 125 µM].

With `O=C(Nc1ccccc1C(=O)NC1CCCCC1)c1ccco1`, the “activation” value was 3.46% [at 125 µM]. Consider `COc1ccc(CN2C(=O)c3cccnc3C2=O)cc1S(=O)(=O)NC1CCCCC1C` (stereo not drawn), for which the Potency is 27.5 µM (active). Turning to `CCN(CC)CCCCCC(=O)Nc1ccccc1C(=O)Nc1ccccc1`, the “activation” value is -4.7% [at 125 µM].

In the case of `CN(C)c1ccc2nc3c(=O)[nH]c(=O)nc-3n(CC(O)C(O)C(O)CO)c2c1` (stereo not drawn), the “activation” value was -8.95%.

As to `Cc1cccc(NC(=O)c2ccccc2NC(=O)C2CCCCC2)c1C`, the “activation” value is 4.61% [at 125 µM]. As to `O=C(Nc1ccccc1C(=O)N1CCOCC1)c1ccco1`, the “activation” value is 3.58% [at 125 µM].

For the molecule `CCOC(=O)CCCCC(=O)c1[nH]c(=O)[nH]c1CSc1nnc2c3cc(Br)ccc3n(C)c2n1`, the Potency was 8.68 µM (active). In the case of `O=C(OCc1nc2ccsc2c(=O)[nH]1)c1cccc(S(=O)(=O)N2CCOCC2)c1`, the Potency is 43.6 µM (active).

Regarding `COc1ccccc1CNS(=O)(=O)c1cc(CN2C(=O)c3cccnc3C2=O)ccc1OC`, the Potency was 17.4 µM (active). As for `C=C(C)C(=O)Nc1cccc(C2=NOC3(C2)C[C@@H](C(N)=O)N(C(=O)c2ccc(Cl)cc2)C3)c1` (stereo partly drawn), the “activation” value was 1.3%. In the case of `O=C(O)c1ccc(N=C2NC(=O)C(CO)(CO)S2)cc1`, the “activation” value is 28.2%. With `Cc1cc(Br)c2nc3c(c(C(=O)O)c2c1)CCCCC3`, the Potency is 3.08 µM (active).

As to `COc1ccc(CN2C(=O)c3cccnc3C2=O)cc1S(=O)(=O)NC1CCCCC1`, the Potency is 19.5 µM (active). With `O=C(O)CSc1ccnc2cc(Cl)ccc12`, the Potency was 21.8 µM (active). Regarding `CCN(CC)C(=O)c1cc(Cl)ccc1NC(=O)c1ccco1`, the “activation” value was -2.97% [at 125 µM].

For `CC1CCCCN1C(=O)c1ccccc1NC(=O)c1ccco1` (stereo not drawn), the “activation” value was -1.74% [at 125 µM].

As to `O=S(=O)(c1cccc(-c2cn3cccnc3n2)c1)N1CCOCC1`, the Potency was 13.8 µM (active).

Turning to `COC(=O)c1c(N2C(=O)CC(Sc3ncccc3C(=O)O)C2=O)sc(C)c1C` (stereo not drawn), the “activation” value is -8.48%.

Consider `O=C(Nc1ccccc1C(=O)NCc1ccco1)c1ccco1`, for which the “activation” value was 2.17% [at 125 µM]. Still for that read-out and setting: as for `Nc1ncnc2c1ncn2C1OC(CO)C(O)C1O` (stereo not drawn), the figure is 5.01%. For `Cc1ccc(-n2c(=S)[nH]c3sc4c(c3c2=O)CCC4)cc1`, the Potency is 8.68 µM (active). Turning to `CC(=O)c1c(C)[nH]c(C(=O)OCc2cc(=O)n3cc(Br)ccc3n2)c1C`, the Potency is 8.68 µM (active). As for `COc1cccc(CNC(=O)c2ccc(CS(=O)Cc3ccc(C)cc3)o2)c1` (stereo not drawn), the “activation” value was 2.75% [at 43.1 µM]. As for `CC1CCN(S(=O)(=O)c2ccc3nc(N4CCN(c5ccccc5)CC4)ccc3c2)CC1`, the Potency was 15.4 µM (active). Turning to `CC1C/C(=N\NC(N)=S)c2cc(Cl)ccc2S1` (stereo not drawn), the “activation” value is 4.17%. Still for that read-out and setting: to `CCNc1nc(NCC)nc(N(C)/N=C/c2ccco2)n1` belongs -2.12%. On the same count and under the same terms, as for `Nc1nnc(CC(=O)N/N=C/c2ccc(-c3ccc(Cl)cc3Cl)o2)s1`, the figure is 4.21%.
